This is an account of results in PubChem BioAssay (NCATS).

Assay [1] addresses Lysosomal acid glucosylceramidase (Homo sapiens) (UniProt P04062). The assay is described as follows: Glucocerebrosidase-p2 (AID 348; in the data active = potency below about 10 µM; note: potency is the fitted concentration of half-maximal effect). To be noted: purified GBA, blue fluorogenic substrate, 40 min. The essentials:
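Normal human glucocerebrosidase (0.2 nM) with blue fluorogenic substrate (80 uM final) in citrate/phosphate pH 5.9 with 10mM sodium taurocholate, 0.01% tween-20; 40 min RT, NaOH/glycine stop; fluorescence Ex 365/Em 440; AC50 from a titration from 0.6 nM upwards.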

Assay [2] can be described thus: AP1 Signaling Pathway (AID 357).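 Note: ME-180 reporter cells stimulated with EGF at its EC50 level; % is set by controls: 0 for no effect and ±100 for the full control effect.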 Particulars: ME-180 AP-1-bla reporter, EGF-induced, beta-lactamase ratio, 5 h; at 7.69 µM (top of the series) unless noted. The essentials: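 First, ME-180 AP-1-bla cells were cultured overnight at 37 °C in low-serum Opti-MEM. Next, titrated compounds with EC50 EGF were incubated 5 hours. Finally, CCF4 was added for 2.5 hours and the 460/530 nm ratio recorded.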

Assay [3] has as its target Cytochrome P450 1A2 (Homo sapiens) (UniProt P05177). In words: p450-cyp1a2 (AID 410; calls by dose curve; note: potency is the fitted concentration of half-maximal effect;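 for activity change, negative = inhibition: -100% = full effect of reference inhibitor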). Particulars: recombinant CYP1A2, luciferin-ME demethylation, luminescence; series mostly up to 11.4 µM. The gist of the method:
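Luminescent demethylation readout: Luciferin-ME (100uM, equal to Km) turned over by 20nM CYP1A2 for 60 min at room temperature after NADPH regeneration addition, following 10 min compound preincubation. Normalization used 57 uM furafylline as full inhibition.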

Assay [4] in a line: Stat Signaling Pathway (AID 446).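 Note: ME-180 cervical cancer cells given 40 pM IL-6 alongside compound; SIE-controlled beta-lactamase reporter measured as 460/530 nm FRET emission ratio; % is set by controls: 0 for no effect and ±100 for the full control effect.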 To be noted: ME-180 (cervical carcinoma) SIE beta-lactamase reporter, IL-6 stimulated, 5 h; at 7.69 µM (top of the series) unless noted. The gist of the method:
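FRET read-out (405 nm excitation, 460/530 nm emission) of a beta-lactamase reporter under a STAT-inducible element in ME-180 cervical carcinoma cells. Cells with compound receive 40 pM IL-6 for 5 h. Values are normalised to AC90 stimulation and AC90 JAK-inhibitor controls.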

The target of assay [5] is Glucocorticoid receptor (Homo sapiens) (UniProt P04150). The assay is described as follows: GR-GFP Redistribution (AID 450;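 active = compounds whose dose series gives a full or clear partial fitted curve of increased nuclear translocation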; note: potency is the fitted concentration of half-maximal effect). To be noted: U2OS GR-GFP nuclear translocation, laser cytometry, 2 h.
Assay [6] has the same target. In words: GR-EFC Redistribution (AID 451; calls by dose curve; note: potency is the fitted concentration of half-maximal effect). To be noted: CHO-K1 GR-EFC translocation, beta-gal luminescence, 2 h. The gist of the method: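 CHO-K1 cells stably expressing nuclear-localized β-gal enzyme acceptor and GR fused C-terminally to the enzyme donor fragment; ligand-driven nuclear translocation restores β-gal by complementation. Compounds titrated up to 46 uM final, 2 h at 37 °C; luminescence read.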

Assay [7] addresses 3',5'-cyclic-AMP phosphodiesterase 4B (Homo sapiens) (UniProt Q07343). In words: qHTS Assay for Inhibitors of PDE-IV (AID 607; active = well fitted activation curve with a large enough effect in the main read-out, with a control signal flat, not every such curve was filed as active; note: % of control where 0% means no effect). Particulars: HEK293 ACTOne CNG channel cells, membrane potential fluorescence; series mostly up to 22.9 µM. The gist of the method:
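Cell-based read-out of cAMP via a modified cyclic nucleotide-gated channel and membrane potential dye (535/590 nm) in HEK293 cells expressing PDE4 endogenously. Compounds tested up to 22.9 uM final; 100 uM RO 20-1724 reference.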

Assay [8] addresses Cytochrome P450 3A4 (Homo sapiens) (UniProt P08684). The assay is described as follows: qHTS Assay for Inhibitors and Substrates of Cytochrome P450 3A4 (AID 884; active = well fitted curve in the direction sought with a large enough effect; an effect the other way counts as inactive or inconclusive; note: potency is the fitted concentration of half-maximal effect; nearly all actives have a fitted effect of over 50% in size). Particulars: recombinant CYP3A4, Luciferin-PPXE luminescence; series mostly up to 57.1 µM. The essentials:
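Luminescent readout of luciferin produced by CYP3A4 (20 nM) dealkylation of Luciferin-PPXE, 25 uM (its KM). NADPH-driven reaction ran 60 min at RT after 10 min compound preincubation; data scaled to 57 uM ketoconazole as 100% inhibition.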
(In general: Quantitative high-throughput screening tests each substance at several concentrations.)

Assay [9] has the same target. In words: qHTS Assay for Activators of Cytochrome P450 3A4 (AID 885; active = well fitted curve in the direction sought with a large enough effect; an effect the other way counts as inactive or inconclusive; note: nearly all actives have a fitted effect of over 65% in size). Particulars: recombinant CYP3A4, Luciferin-PPXE luminescence, 60 min; series mostly up to 57.1 µM. The essentials:
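Luminescent readout of luciferin formed from 25 uM Luciferin-PPXE (KM level) by 20 nM CYP3A4 in 200 mM KPO4, with 60 min NADPH-driven reaction at room temperature after 10 min compound exposure. Ketoconazole (57 uM) defined 100% inhibition.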

For assay [10], the target named is Cytochrome P450 2C19 (Homo sapiens) (UniProt P33261). The assay is described as follows: qHTS Assay for Inhibitors and Substrates of Cytochrome P450 2C19 (AID 899; active = well fitted curve in the direction sought with a large enough effect; an effect the other way counts as inactive or inconclusive; note: nearly all actives have a fitted effect of over 60% in size; note: potency is the fitted concentration of half-maximal effect). Particulars: recombinant CYP2C19, luciferin-H EGE luminescence; series mostly up to 11.4 µM. The gist of the method:
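In 50mM KPO4, the reaction held 5nM enzyme and KM-level (10uM) Luciferin-H EGE; it ran 60 min at 37C after NADPH regeneration and a 10 min compound preincubation. Luminescence values were scaled to 57uM ketoconazole as complete inhibition.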

The nature of assay [11]: NFAT Signaling Pathway (AID 444).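 Note: carbachol stimulus at about its EC50 of 1 µM final; % is set by controls: 0 for no effect and ±100 for the full control effect.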 To be noted: Jurkat NFAT-bla M1, carbachol, beta-lactamase ratio, 5 h; at 7.69 µM (top of the series) unless noted. The gist of the method: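 Jurkat cells carrying an NFAT-driven β-lactamase reporter and co-transfected muscarinic M1 receptor were treated with compound plus carbachol (1 uM final, an EC50 level) for 5 h at 37 °C. CCF4 loading followed for 1 h at RT; 460/530 nm ratio gave %activity.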

Assay [12] addresses Mitogen-activated protein kinase 10 (Mus musculus) (UniProt Q61831). In words: JNK3 AlphaScreen Assay (AID 530).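 Note: kinase came from lysate of stimulated human HepG2 cells; % is set by controls: 0 for no effect and ±100 for the full control effect.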 To be noted: JNK3 lysate, c-Jun phosphorylation; series mostly up to 57.1 µM. The essentials: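 Phosphorylation of biotinylated GST-cJun(1-79) at Ser73 is measured by AlphaScreen proximity luminescence. Enzyme is JNK3 in HepG2 lysates activated with interleukin-1beta and tumor necrosis factor alpha; ATP is 10 uM final.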
On the technique in general: Alpha assays give light when donor and acceptor beads are brought close together.

The target in assay [13] is Cytochrome P450 2D6 (Homo sapiens) (UniProt P10635). In words: qHTS Assay for Inhibitors and Substrates of Cytochrome P450 2D6 (AID 891; active = well fitted curve in the direction sought with a large enough effect; an effect the other way counts as inactive or inconclusive; note: nearly all actives have a fitted effect of over 60% in size; note: potency is the fitted concentration of half-maximal effect). To be noted: recombinant CYP2D6, luciferin-ME EGE luminescence; series mostly up to 11.4 µM. The gist of the method:
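Luminescent read-out of luciferin formed by 5 nM human CYP2D6 demethylating 30 uM Luciferin-ME EGE (Km level) over 60 min at room temperature after NADPH regeneration addition. Data normalized to full inhibition by 1.43 uM quinidine.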

Unmarked numbers belong to inactive results. Results filed as inconclusive are left out. Calls of active or inactive are those of the source. Unless noted, calls come from the whole dose curve; as a rule, active = well fitted curve in either direction with a large enough effect (not every such curve was filed as active); inconclusive = small, poorly fitted or top-dose-only effect, or another doubt; inactive = flat fitted curve, though single readings scatter. Bounds are passed on as bounds.

Chain of Glucocorticoid receptor (Homo sapiens) (P04150 whole entry, looked up, the tested form may be a part): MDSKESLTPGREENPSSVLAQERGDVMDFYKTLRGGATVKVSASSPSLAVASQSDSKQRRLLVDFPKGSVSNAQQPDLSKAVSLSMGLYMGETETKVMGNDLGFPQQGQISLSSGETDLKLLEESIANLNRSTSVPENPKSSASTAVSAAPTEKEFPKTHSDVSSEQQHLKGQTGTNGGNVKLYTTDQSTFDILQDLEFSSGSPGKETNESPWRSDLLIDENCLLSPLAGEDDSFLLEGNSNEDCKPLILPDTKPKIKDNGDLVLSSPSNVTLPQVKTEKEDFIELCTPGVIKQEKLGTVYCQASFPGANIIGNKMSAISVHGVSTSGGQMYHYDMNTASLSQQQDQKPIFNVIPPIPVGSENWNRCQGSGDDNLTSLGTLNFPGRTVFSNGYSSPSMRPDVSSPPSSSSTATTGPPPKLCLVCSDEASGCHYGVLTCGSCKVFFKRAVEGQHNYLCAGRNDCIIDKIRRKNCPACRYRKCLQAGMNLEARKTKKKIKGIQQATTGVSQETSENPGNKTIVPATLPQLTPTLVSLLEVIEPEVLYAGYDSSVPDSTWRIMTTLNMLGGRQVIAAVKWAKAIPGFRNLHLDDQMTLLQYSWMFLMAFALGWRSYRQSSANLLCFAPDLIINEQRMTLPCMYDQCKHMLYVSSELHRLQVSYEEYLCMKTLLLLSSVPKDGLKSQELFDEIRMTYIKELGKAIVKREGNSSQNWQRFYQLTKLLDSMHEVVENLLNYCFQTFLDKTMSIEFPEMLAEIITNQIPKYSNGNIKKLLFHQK
Chain of Lysosomal acid glucosylceramidase (Homo sapiens) (P04062 whole entry, looked up): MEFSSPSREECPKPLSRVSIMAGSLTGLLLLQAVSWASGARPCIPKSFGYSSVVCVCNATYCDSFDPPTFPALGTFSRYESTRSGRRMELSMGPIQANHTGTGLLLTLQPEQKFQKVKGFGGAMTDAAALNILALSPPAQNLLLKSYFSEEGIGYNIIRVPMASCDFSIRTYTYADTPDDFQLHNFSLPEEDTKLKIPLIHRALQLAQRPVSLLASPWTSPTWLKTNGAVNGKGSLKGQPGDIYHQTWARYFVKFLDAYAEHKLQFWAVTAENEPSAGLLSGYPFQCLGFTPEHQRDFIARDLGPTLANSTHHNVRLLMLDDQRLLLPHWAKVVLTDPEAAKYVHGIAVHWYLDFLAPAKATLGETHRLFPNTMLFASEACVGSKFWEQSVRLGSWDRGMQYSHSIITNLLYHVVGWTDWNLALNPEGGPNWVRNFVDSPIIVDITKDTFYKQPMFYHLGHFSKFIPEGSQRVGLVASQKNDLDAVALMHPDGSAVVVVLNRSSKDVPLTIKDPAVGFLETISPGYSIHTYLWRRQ
Chain of Cytochrome P450 1A2 (Homo sapiens) (P05177 whole entry, looked up): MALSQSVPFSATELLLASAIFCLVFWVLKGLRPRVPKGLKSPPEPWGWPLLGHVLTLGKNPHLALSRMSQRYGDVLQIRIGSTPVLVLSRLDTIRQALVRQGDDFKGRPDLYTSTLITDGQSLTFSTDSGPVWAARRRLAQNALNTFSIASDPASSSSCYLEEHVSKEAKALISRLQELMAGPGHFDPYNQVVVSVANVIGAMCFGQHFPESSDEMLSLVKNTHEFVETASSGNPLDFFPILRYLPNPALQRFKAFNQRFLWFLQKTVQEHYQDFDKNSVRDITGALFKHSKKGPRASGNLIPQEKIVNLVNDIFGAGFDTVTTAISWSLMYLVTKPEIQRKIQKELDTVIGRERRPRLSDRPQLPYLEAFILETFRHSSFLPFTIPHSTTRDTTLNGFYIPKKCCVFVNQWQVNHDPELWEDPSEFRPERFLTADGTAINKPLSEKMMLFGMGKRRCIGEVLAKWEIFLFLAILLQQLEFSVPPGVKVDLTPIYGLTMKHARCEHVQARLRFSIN
Chain of 3',5'-cyclic-AMP phosphodiesterase 4B (Homo sapiens) (Q07343 whole entry, looked up): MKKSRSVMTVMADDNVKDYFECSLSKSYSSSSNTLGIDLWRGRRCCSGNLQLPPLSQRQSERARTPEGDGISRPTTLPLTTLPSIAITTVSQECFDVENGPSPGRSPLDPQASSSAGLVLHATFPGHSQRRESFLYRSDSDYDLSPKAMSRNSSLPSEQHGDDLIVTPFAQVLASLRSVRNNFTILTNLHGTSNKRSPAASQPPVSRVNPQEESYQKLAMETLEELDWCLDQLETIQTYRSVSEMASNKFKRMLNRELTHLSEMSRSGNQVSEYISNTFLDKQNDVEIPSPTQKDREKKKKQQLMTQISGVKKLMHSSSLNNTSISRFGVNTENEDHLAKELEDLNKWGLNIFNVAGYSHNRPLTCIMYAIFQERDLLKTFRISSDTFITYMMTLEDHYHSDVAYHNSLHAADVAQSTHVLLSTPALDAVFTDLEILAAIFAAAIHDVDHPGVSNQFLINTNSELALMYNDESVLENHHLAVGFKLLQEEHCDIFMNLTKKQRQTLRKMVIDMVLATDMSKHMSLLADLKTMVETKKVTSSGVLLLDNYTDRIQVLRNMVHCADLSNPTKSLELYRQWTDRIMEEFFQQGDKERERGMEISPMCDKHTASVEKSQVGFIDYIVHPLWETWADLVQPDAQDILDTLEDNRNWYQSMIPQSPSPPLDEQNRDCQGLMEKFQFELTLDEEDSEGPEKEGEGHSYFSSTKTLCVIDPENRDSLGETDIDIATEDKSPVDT
Chain of Cytochrome P450 2C19 (Homo sapiens) (P33261 whole entry, looked up): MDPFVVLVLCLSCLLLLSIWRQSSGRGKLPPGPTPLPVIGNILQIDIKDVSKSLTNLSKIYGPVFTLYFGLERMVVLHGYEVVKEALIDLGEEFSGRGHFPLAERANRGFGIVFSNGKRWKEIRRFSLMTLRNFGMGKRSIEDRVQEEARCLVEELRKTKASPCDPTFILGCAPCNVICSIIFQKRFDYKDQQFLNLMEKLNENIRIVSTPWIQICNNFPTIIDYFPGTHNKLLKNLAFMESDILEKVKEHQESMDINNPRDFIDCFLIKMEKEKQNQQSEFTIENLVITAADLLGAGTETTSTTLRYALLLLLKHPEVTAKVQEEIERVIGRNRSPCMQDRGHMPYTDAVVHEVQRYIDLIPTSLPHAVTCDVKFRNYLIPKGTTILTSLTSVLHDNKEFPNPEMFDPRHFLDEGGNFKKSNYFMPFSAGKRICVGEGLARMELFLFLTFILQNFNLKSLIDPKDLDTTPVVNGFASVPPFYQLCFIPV
Chain of Cytochrome P450 2D6 (Homo sapiens) (P10635 whole entry, looked up): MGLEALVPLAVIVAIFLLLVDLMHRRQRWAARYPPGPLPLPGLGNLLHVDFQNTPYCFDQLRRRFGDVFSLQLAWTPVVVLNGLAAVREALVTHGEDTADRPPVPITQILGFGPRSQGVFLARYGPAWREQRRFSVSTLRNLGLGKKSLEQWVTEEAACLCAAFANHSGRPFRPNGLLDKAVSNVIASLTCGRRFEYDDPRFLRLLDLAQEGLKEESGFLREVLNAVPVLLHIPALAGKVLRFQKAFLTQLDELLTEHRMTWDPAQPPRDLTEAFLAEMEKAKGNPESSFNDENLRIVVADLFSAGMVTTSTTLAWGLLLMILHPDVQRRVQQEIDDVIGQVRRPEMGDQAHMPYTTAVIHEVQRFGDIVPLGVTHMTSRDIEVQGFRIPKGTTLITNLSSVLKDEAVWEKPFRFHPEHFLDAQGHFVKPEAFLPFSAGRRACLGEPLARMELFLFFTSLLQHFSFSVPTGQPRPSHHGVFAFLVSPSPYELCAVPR
Chain of Cytochrome P450 3A4 (Homo sapiens) (P08684 whole entry, looked up): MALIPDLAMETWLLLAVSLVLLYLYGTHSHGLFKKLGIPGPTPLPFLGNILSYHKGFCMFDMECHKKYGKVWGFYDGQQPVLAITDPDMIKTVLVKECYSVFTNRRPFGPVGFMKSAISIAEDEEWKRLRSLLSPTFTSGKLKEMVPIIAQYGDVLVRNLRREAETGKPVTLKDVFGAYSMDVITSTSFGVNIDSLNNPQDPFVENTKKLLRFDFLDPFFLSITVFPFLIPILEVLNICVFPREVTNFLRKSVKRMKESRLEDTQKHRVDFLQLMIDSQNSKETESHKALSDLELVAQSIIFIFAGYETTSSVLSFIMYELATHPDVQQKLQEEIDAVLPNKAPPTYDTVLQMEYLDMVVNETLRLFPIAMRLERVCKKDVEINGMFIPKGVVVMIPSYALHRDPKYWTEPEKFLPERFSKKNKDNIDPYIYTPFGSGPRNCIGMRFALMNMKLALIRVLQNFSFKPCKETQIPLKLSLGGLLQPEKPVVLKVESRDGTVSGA

Take `CC(C)=C[C@H]1[C@@H](C(=O)OCc2cc3c(cc2Cl)OCO3)C1(C)C`: the Potency in [1] was greater than 11.4 µM; in [3] it was 0.794 µM (active); in assay [5], greater than 46 µM; in assay [6], greater than 9.22 µM; in [8], 0.316 µM (active); in [10] it was 1.58 µM (active). Further, the activity change, negative = inhibition in [2] is -2.25%. Besides, the activity, negative = inhibition in assay [4] was 0.513%. In addition, the call in assay [7] was inactive. In addition, in assay [9], the activity change, positive = activation is -75% [at 11.4 µM].

Regarding `NNc1nncn1N`, the Potency in assay [1] is greater than 11.4 µM; in assay [5], greater than 46 µM; in [6], greater than 9.22 µM. For the same molecule, the activity change, negative = inhibition in assay [2] was 17.5%; in assay [11] it was 5.16%; in [12], 3.94% [at 11.4 µM]. The activity, negative = inhibition in assay [4] was 18.4%. Besides, the call in [7] was inactive.

As for `C[C@H](c1ccccc1)N1CCN([C@@H](C)c2ccccc2)CC1`, the Potency in assay [1] is greater than 11.4 µM; in assay [5] it was greater than 46 µM; in assay [6], greater than 9.22 µM; in assay [13], 0.0631 µM (active). Further, the activity change, negative = inhibition in assay [2] was -6.57%; in assay [3], -16% [at 2.29 µM]; in assay [12], 1.95% [at 11.4 µM]. Also, the activity, negative = inhibition in [4] is -0.496%. In addition, the outcome in assay [7] was inactive.

On to `O=P(O)(OP(=O)(O)c1ccccc1)c1ccccc1` (tested in a mixture with another compound), for which the Potency is greater than 11.4 µM in assay [1], greater than 46 µM in assay [5] and greater than 9.22 µM in [6]. Also, the activity change, negative = inhibition in assay [2] is -8.54%; in [11] it was -3.07%; in [12], 3.03% [at 11.4 µM]. Moreover, in assay [4], the activity, negative = inhibition was 2.23%. Besides, the molecule was classed as inactive in assay [7].

For the molecule `Oc1ccc([C@H](O)[C@@H]2CCCCN2)cc1O`, the Potency was greater than 11.4 µM in assay [1] and greater than 9.22 µM in assay [6]. In addition, the activity change, negative = inhibition in assay [2] is -22.3%; in [11], 5.42%; in assay [12], 1.46% [at 11.4 µM]. The Potency entry in assay [3] is “inactive”. The activity, negative = inhibition in [4] was 8.8%. Besides, the call in assay [7] was inactive.

For `N[C@@H](Cc1cc(Br)c(O)c(Br)c1)C(=O)O`, the figures for the Potency in [1], in assay [5] and in assay [6] were greater than 11.4 µM, greater than 46 µM and greater than 9.22 µM, respectively. Besides, the activity change, negative = inhibition in assay [2] was -11.9%; in assay [12], 1.55% [at 11.4 µM]. Besides, in assay [3], the Potency entry was “inactive”. Moreover, the activity, negative = inhibition in assay [4] was 5.31%. The molecule was called inactive in [7].

As for `CC(C)[C@@H](Br)C(=O)NCC(=O)O`, the Potency is greater than 11.4 µM in [1], greater than 46 µM in assay [5] and greater than 9.22 µM in assay [6]. In addition, the activity change, negative = inhibition is 5.1% in assay [2], 0.167% in [11] and 4.52% [at 11.4 µM] in assay [12]. The activity, negative = inhibition in [4] is 11.3%. Also, in assay [7], the call was inactive.

On to `CC(C)C(=O)CP(=O)(O)O`, for which the Potency in assay [1] is greater than 11.4 µM; in [5], greater than 46 µM; in assay [6] it was greater than 9.22 µM. Moreover, the activity change, negative = inhibition is 10.1% in assay [2] and 7.02% in [11]. Also, the Potency result in [3] was “inactive”. In addition, the activity, negative = inhibition in assay [4] was 5.14%. Moreover, the call in assay [7] was inactive.

Consider `O=P(O)(O)c1ccccc1` (tested in a mixture with another compound), for which the Potency in assay [1] was greater than 11.4 µM. Moreover, the activity change, negative = inhibition in assay [2] was 2.76%; in [11], 5.01%; in assay [12], 6.51% [at 11.4 µM]. The Potency result in assay [3] is “inactive”. For the same molecule, the activity, negative = inhibition in assay [4] is -0.661%. In addition, the result in assay [7] was inactive.

For `Cn1c(=O)c2[nH]cnc2n(C)c1=O.[CH2-][C@H](Cc1cccc2cc(C(=O)O)c(=O)oc12)OC.[Hg].[OH-]`, the Potency in assay [1] is 4.43 µM (active). Moreover, the activity change, negative = inhibition in assay [2] is -5.03%; in assay [11], 6.5%. Further, the Potency result in assay [3] is “inactive”. The activity, negative = inhibition in assay [4] was 14%. For the same molecule, the molecule was called inactive in [7].

On to `CO[C@@H]([CH2][Hg])CN1C(=O)c2ccccc2S1(=O)=O.Cn1c(=O)c2nc[nH]c2n(C)c1=O`, for which the Potency in assay [1] is 1.86 µM (active). For the same molecule, the activity change, negative = inhibition in [2] was 12.7%; in [3], -22% [at 2.29 µM]; in assay [11] it was -3.51%; in assay [12] it was -0.0716% [at 11.4 µM]. In [4], the activity, negative = inhibition is 6.13%. Also, the result in assay [7] was inactive. For the same molecule, the Potency result in assay [13] is “inactive”.

For `C[C@@H]1CC[C@@H]2N(C1)C[C@H]1[C@@](O)([C@H](O)C[C@]3(O)[C@H]4CC[C@H]5[C@]6(O)O[C@]4(C[C@]13O)[C@@]5(C)CC[C@@H]6O)[C@@]2(C)O`, the results for the Potency in [1] and in assay [6] were greater than 11.4 µM and greater than 9.22 µM, respectively. Also, the activity change, negative = inhibition is 0.655% in assay [2], 4.97% in [11] and 4.3% [at 11.4 µM] in assay [12]. Moreover, the Potency result in assay [3] was “inactive”. Besides, in [4], the activity, negative = inhibition is -1.33%. Besides, the molecule was called inactive in assay [7].

As to `c1cc(C2N3CCCN2CC3)ccn1` (stereo unspecified), the Potency was greater than 11.4 µM in assay [1], 1.26 µM (active) in assay [3], greater than 46 µM in assay [5] and greater than 9.22 µM in [6]. Besides, the activity change, negative = inhibition in assay [2] is 2.62%; in assay [12], 2.87% [at 11.4 µM]. Also, in assay [4], the activity, negative = inhibition was 3.03%. The result in assay [7] was inactive. For the same molecule, in assay [10], the Potency entry was “inactive”.

As for `O=C(O)C[C@H]1NCc2cc3ccccc3nc21`, the Potency in assay [1] was greater than 11.4 µM; in [6] it was greater than 9.22 µM. Besides, the activity change, negative = inhibition in [2] is 2.39%; in [3], -4.9% [at 2.29 µM]; in [11] it was 13.5%; in assay [12], 1.75% [at 11.4 µM]. The activity, negative = inhibition in [4] was 5.32%. In assay [7], the call was inactive.

With `CSc1ccc2c(c1)c(CCN)c(C)n2Cc1ccccc1Cl`, the Potency in assay [1] was greater than 11.4 µM; in assay [5], greater than 46 µM; in [6], greater than 9.22 µM. Besides, the activity change, negative = inhibition in [2] is 16.6%; in [11], 17.6%; in assay [12] it was -5.61% [at 11.4 µM]. Also, the activity, negative = inhibition in [4] was -2.31%. Further, the molecule was called inactive in assay [7].
